PTHR1 ag: agonists of human PTHR1 parathyroid hormone receptor; Potency, µM (titrated, usually from 115 µM), without a hit: at the top dose activation, actives largely listed as activators; AID 743266; hit rate 0.075% among 410,000; HEK293 GP2 PTHR1 cells, GloSensor cAMP luminescence, 1 h; also: nearly all actives have a fitted effect of over 55% in size
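HEK-293-derived GP2 cells expressing PTHR1 and a GloSensor cAMP reporter, 3,000/well, plated overnight, given luciferin plus IBMX (each 0.5 mM as added) for 1 h at 37 °C, then compound for 1 h at 37 °C. Luminescence was read after 15 min at room temperature.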
GLS inhibitor: glutaminase GLS (human) inhibition | hit rate 0.21% among 410,000 | Potency, µM (top dose mostly 45.5 µM), for the others: top-dose activity change, negative = inhibition, most hits filed as inhibitors | GLS enzymatic activity, qHTS titration | AID 624170; also: % is scaled to controls: 0 for no effect and ±100 for the full control effect
Target sequence (O94925 whole entry, looked up): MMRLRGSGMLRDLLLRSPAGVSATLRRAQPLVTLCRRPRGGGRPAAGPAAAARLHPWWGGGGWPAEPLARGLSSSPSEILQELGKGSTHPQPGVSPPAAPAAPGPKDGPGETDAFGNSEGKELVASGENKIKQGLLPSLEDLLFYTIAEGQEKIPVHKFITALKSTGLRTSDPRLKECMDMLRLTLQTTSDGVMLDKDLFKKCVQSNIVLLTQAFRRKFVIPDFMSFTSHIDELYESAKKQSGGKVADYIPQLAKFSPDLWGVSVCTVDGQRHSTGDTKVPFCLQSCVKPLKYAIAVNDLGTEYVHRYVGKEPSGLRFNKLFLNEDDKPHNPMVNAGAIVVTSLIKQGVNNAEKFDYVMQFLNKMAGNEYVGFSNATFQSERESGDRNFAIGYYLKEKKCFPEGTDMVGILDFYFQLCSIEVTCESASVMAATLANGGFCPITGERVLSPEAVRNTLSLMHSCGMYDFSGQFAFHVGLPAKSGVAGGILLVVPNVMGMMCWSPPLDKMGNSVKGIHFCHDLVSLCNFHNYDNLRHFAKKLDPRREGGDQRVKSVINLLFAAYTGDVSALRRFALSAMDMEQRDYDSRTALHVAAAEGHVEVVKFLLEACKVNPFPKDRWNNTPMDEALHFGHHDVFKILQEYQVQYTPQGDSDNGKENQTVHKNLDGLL
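Human kidney-isoform GLS in 45 mM KH2PO4 pH 8.2, 0.02% Tween-20, with compound, started with 1mM L-Glutamine (added stock). Glutamate oxidase/HRP/Amplex red coupled fluorescence read at start and after 30 min at RT.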
GLP-1R inv ag: GLP-1 receptor (human) inverse agonism. HEK293 GLP-1R CRE-luciferase, luminescence, 24 h; GLP-1R form is constitutively active. hit rate 1.6% among 410,000. Potency, µM (top dose mostly 38.3 µM), without a hit: at the highest dose activity change, negative = inhibition, usual class: inhibitors; also: % is scaled to controls: 0 for no effect and ±100 for the full control effect; nearly all actives have a fitted effect of over 55% in size
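Inverse agonism was detected as reduced cAMP-driven luciferase luminescence after 24 h compound treatment. The cells were HEK293 clones expressing constitutively active human GLP-1R with the reporter. Reporter-only and GPR119 cell lines served as counterscreen controls.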
Glioma ERSR ind: ER stress response induction in glioma; U87-MG GRP78 promoter luciferase reporter, 16 h; Potency, µM, for inactives: top-dose activation, usual class: activators; hit rate 0.02% among 420,000; AID 602332; also: series mostly up to about 76 µM; % of control where 0% means no effect; nearly all actives have a fitted effect of over 35% in size
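Stably transfected U87-MG glioma cells carrying a GRP78-based luciferase sensor; 16 h compound incubation. Luminescence end-point read 10 min after Bright-Glo addition at room temperature.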
GLP-1R agonist: activates the human GLP-1 receptor; P43220; HEK293 GLP-1R CRE-luciferase, luminescence, 4-6 h; cells express a hypersensitive GLP-1R form; Potency, µM (top dose mostly 45.6 µM), inactives show at the top dose activation, usual class: activators; hit rate 0.007% among 380,000; AID 624172; also: % of control where 0% means no effect
ALOX12 inh: inhibitors of human 12S-lipoxygenase ALOX12. P18054. purified 12hLO, xylenol orange hydroperoxide absorbance. Potency, µM (top dose mostly 108 µM), for inactives: at the top dose activity change, negative = inhibition, most hits filed as inhibitors. hit rate 1.1% among 580,000. AID 1671190; also: % is scaled to controls: 0 for no effect and ±100 for the full control effect
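Hydroperoxide product was detected by ferrous iron/xylenol orange as the 573 to 405 nm absorbance ratio. Arachidonic acid at 40 uM (final) was turned over for 30 min at room temperature by 150 nM human 12hLO, pH 7.0 Hepes buffer, after 15 min compound preincubation.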
* hit, by the source's call; i = inactive; ? = inconclusive; . = no result shown; ! = not active in a repeat; [ ] = dose if it differs, or a comment. An excerpt weighted towards active compounds, which were near 2.3% of everything screened. Calls follow the shape of the dose curve; as a rule, active = well fitted curve in the direction sought with a large enough effect; inconclusive = small, poorly fitted or top-dose-only effect, or another doubt; inactive = no such curve, though single readings can be large; an effect the other way counts as inactive or inconclusive. Potency is read from the fitted curve at half-maximal effect.

SMILES | PTHR1 ag | GLS inhibitor | GLP-1R inv ag | Glioma ERSR ind | GLP-1R agonist | ALOX12 inh
COc1cccc2cc(C(=O)/C=C/c3ccc(C#N)cc3)oc12 | . | . | . | . | . | 54%
Cn1c(N=Nc2ccccc2)nc2ccccc21 | -1% | 4% | 4.5µM* | -13% | -20% | ?
C[N+](C)(C)CCOC(c1ccccc1)c1ccccc1 | . | . | . | . | . | 0%
CC(C(=O)N1CCCCC1)N1CCN(S(=O)(=O)c2ccc(Cl)cc2)CC1 (stereo unspecified) | -39% | 0% | -16% | -6% | -5% | 1µM*
CC/C(=N\NC(=O)c1ccc(C(C)(C)C)cc1)c1ccc(C)cc1 | . | . | . | . | . | 23%
Cc1ccc(S(=O)(=O)Nc2cccc(-c3cn4ccsc4n3)c2)cc1 | -17%[57.5 µM] | 2% | 3% | 4% | 22% | ?
CCN1C(=O)/C(=C\c2nc3ccccc3c(=O)n2CC)c2ccccc21 | -14% | 0% | ? | -2% | 16% | -15%
COc1ccc(-c2nnc(SCc3csc(Nc4ccc(C)cc4)n3)o2)c(OC)c1 | . | . | . | . | . | -27%
COCc1nnc(NC(=O)CCc2ccc(-c3ccc(C)cc3)o2)s1 | . | . | . | . | . | -19%
CCN(CC)S(=O)(=O)c1cccc(C(=O)Nc2ccc(S(=O)(=O)NC3=NCCCCC3)cc2)c1 | -77% | 0% | 15% | -5% | 6% | 50µM*
Cn1ccn(C(F)(F)C(F)Cl)c1=S (stereo unspecified) | . | . | . | . | . | 5%
Clc1ccc(SCCCCN2CCNCC2)cc1 | i | 12% | 1.8µM* | 4% | 0% | ?
O=S(=O)(c1cccs1)N1CCOc2ccc(COCc3ccc(Cl)cc3)cc2C1 | . | . | . | . | . | -5%
Cc1oc(-c2cccc(F)c2)nc1CN1CCCN(C(=O)c2ccco2)CC1 | i | 1% | 13% | -2% | 12% | ?
Cn1cc(C(=O)N2CCC(C(=O)NCc3ccccc3)CC2)c2ccccc21 | . | . | . | . | . | 26%
CC(C)Oc1nnc(SCC(=O)Nc2ccccc2Cl)s1 | . | . | . | . | . | -33%
Cc1ccc(NC(=S)N(CCCN2CCCC2)Cc2cccn2Cc2ccc(Cl)cc2)cc1C | i | 0% | ? | -5% | 11% | -15%
NC(=O)c1cc(-c2csc(NCCc3ccccc3)n2)ccc1O | i | ? | 7% | 1% | 19% | 32µM*
Cc1ccc(NC(=S)NNS(=O)(=O)c2ccc3ccccc3c2)cc1Cl | i | -2% | -32% | -2% | 0% | 40µM*
Cc1ccc(CN(C)C(=O)CN2C(=O)NC(c3ccccc3)(c3ccccc3)C2=O)c(C)c1 | -7% | -10% | 3.5µM* | -9% | -1% | -3%
CN(C)/C=C1\Oc2ccc3ccccc3c2C1=O | -26% | -7% | 63% | -3% | 2% | 5µM*
CN(C1CCCCC1)S(=O)(=O)c1ccc(=S)[nH]c1 | i | -8% | -13% | -5% | -46% | 40µM*
CC(C)(C)C(=O)N/C(N)=N/c1nc2ccccc2o1 | -30% | 11% | 11µM* | -6% | 5% | 210%
COc1ccc(CNC(=O)C2(c3ccc(Cl)cc3)CC2)cc1 | -19% | 4% | 10µM* | -4% | 32% | -4%
NC(CSC(c1ccccc1)(c1ccccc1)c1ccc2c(c1)OCO2)C(=O)O (stereo unspecified) | i | -2% | ? | 0% | -5% | 13µM*
SMILES | PTHR1 ag | GLS inhibitor | GLP-1R inv ag | Glioma ERSR ind | GLP-1R agonist | ALOX12 inh
COc1ccccc1C(=O)NCC(c1cccs1)N1CCc2ccccc21 (stereo unspecified) | -24% | -7% | 10µM* | -5% | -4% | -6%
Cc1ccc(S(=O)(=O)/N=C2\C=C(Nc3cccc(C(=O)O)c3)C(=O)c3ccccc32)cc1 | -42% | -3% | 15% | -15% | -1% | -17%
N#CCCN(C(=O)CSc1nnnn1-c1cccc(Cl)c1)c1ccc(F)cc1 | . | . | . | . | . | 2%
COCCCNCCOCCOc1ccc(Cl)cc1C(C)(C)C | 30% | -14% | 3.5µM* | -4% | -14% | ?
CCn1ncc(CN2CCCC(C(=O)Nc3cccc(-c4cc5ccccc5[nH]4)c3)C2)c1C (stereo unspecified) | -31% | 9% | 3.5µM* | -3% | 2% | -24%
COCCCN1C(=O)C(=O)/C(=C(/O)c2ccc(C)cc2)C1c1ccccc1 (stereo unspecified) | ? | 8% | -15% | -6% | -32% | 7.1µM*
CCCCN(Cc1ccccc1)c1ccc(C(=O)O)cc1NS(=O)(=O)c1ccc(C(C)=O)cc1 | . | . | . | . | . | 5.6µM*
COc1ccc(CCNC(=S)NC(=O)c2ccc(Br)cc2)cc1OC | -40% | 7% | ? | 1% | 21% | 28µM*
CCCN(Cc1ccccc1)C(=S)Nc1ccc(F)cc1 | i | 11% | ? | -2% | 8% | ?
N#Cc1cc(NC(=O)c2ccc(Cl)cc2)ccc1Sc1ccccc1 | -17% | -13% | -12% | -2% | 0% | -1%
COc1cc(/C=N/Nc2nc(C)cc(C)n2)ccc1OC(=O)c1ccco1 | i | 3% | 13% | 0% | 3% | 24%
O=C1OCC2(CCN(Cc3ccc4c(c3)CCO4)C2)N1Cc1ccccc1 (stereo unspecified) | . | . | . | . | . | 56µM*
O=C1CCCCCN1Sc1ccccc1 | i | 3% | 2% | 7% | -25% | 16µM*
Oc1c(Cl)cccc1C=Nc1cc(C(F)(F)F)ccc1Oc1ccccc1 | . | . | . | . | . | -26%
COc1ccc(-c2nc(CSCC(=O)N3CCN(Cc4ccc5c(c4)OCO5)CC3)c(C)o2)cc1 | . | . | . | . | . | -24%
CCCOc1cccc(C2C(C(=O)c3ccc(C)o3)=C(O)C(=O)N2c2nc(C)c(C(C)=O)s2)c1 (stereo unspecified) | -15% | -8% | 19% | -1% | 0% | 1.3µM*
Cc1ccc(CN(Cc2ccco2)C(=O)c2cccc(C)c2)cc1 | i | -2% | 11µM* | -4% | . | -2%
CCOC(=O)c1cc(-c2ccco2)nc2c1c(C)nn2-c1cccc(Cl)c1 | i | 1% | 7% | -2% | -7% | 14µM*!

High-throughput results from PubChem BioAssay.
